Results: PubChem BioAssay (NCATS)
Inconclusive results are not listed. Activity calls are given as the source filed them. Unless noted, the call rests on the fitted dose curve; in most records, active means well fitted curve in either direction with a large enough effect (not every such curve was filed as active); inconclusive means small, poorly fitted or top-dose-only effect, or another doubt; inactive means flat fitted curve, though single readings scatter.

Experiments:
[1] = biological target: Lysosomal acid glucosylceramidase (Homo sapiens) (UniProt P04062); experiment: Glucocerebrosidase-p2 (AID 348; in the data active means potency below about 10 µM; further: potency means the concentration at half of the fitted maximal effect); conditions: purified GBA, blue fluorogenic substrate, 40 min
Method in brief: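 Compounds titrated from 0.6 nM upwards against 0.2 nM enzyme in pH 5.9 citric acid/KH2PO4, taurocholate, tween-20; blue fluorogenic substrate 80 uM, 40 min room temperature, stopped and read Ex 365/Em 440 for AC50.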

[2] = AP1 Signaling Pathway (AID 357); conditions: ME-180 AP-1-bla reporter, EGF-induced, beta-lactamase ratio, 5 h; at 7.69 µM (top of the series) unless noted;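 further: ME-180 reporter cells stimulated with EGF at its EC50 level; on the % scale 0 is the no-effect control and ±100 the full control effect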
Method in brief: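 First, ME-180 AP-1-bla cells were cultured overnight at 37 °C in low-serum Opti-MEM. Next, titrated compounds with EC50 EGF were incubated 5 hours. Finally, CCF4 was added for 2.5 hours and the 460/530 nm ratio recorded.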

[3] = NFAT Signaling Pathway (AID 444); conditions: Jurkat NFAT-bla M1, carbachol, beta-lactamase ratio, 5 h; at 7.69 µM (top of the series) unless noted;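 further: carbachol stimulus at about its EC50 of 1 µM final; on the % scale 0 is the no-effect control and ±100 the full control effect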
Method in brief: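 Jurkat cells with NFAT-driven β-lactamase reporter and co-expressed M1 receptor, stimulated with carbachol (final 1 uM, ~EC50), compound titration, 5 h at 37 °C. CCF4 loaded 1 h at RT; 460/530 nm ratio gave %activity and AC50.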

[4] = Stat Signaling Pathway (AID 446); conditions: ME-180 SIE beta-lactamase reporter, IL-6 stimulated, 5 h; at 7.69 µM (top of the series) unless noted;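 further: ME-180 cervical cancer cells given 40 pM IL-6 alongside compound; SIE-controlled beta-lactamase reporter measured as 460/530 nm FRET emission ratio; on the % scale 0 is the no-effect control and ±100 the full control effect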
Method in brief: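 ME-180 cells carrying a SIE-driven beta-lactamase reporter are stimulated with 40 pM IL-6 for 5 h at 37C in the presence of compound. The 460/530 nm FRET substrate ratio is read after 2.5 h at RT. Data are normalised to 300 pM IL-6 and to 125 nM JAK inhibitor controls.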

[5] = biological target: Glucocorticoid receptor (Homo sapiens) (UniProt P04150); experiment: GR-GFP Redistribution (AID 450;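 active means compounds whose dose series gives a full or clear partial fitted curve of increased nuclear translocation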; further: potency means the concentration at half of the fitted maximal effect); conditions: U2OS GR-GFP nuclear translocation, laser cytometry, 2 h
[6] = biological target: Glucocorticoid receptor (Homo sapiens) (UniProt P04150); experiment: GR-EFC Redistribution (AID 451; calls by dose curve; further: potency means the concentration at half of the fitted maximal effect); conditions: CHO-K1 GR-EFC translocation, beta-gal luminescence, 2 h
Method in brief: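 CHO-K1 cells expressing nuclear EA and GR-ED fragments of b-gal; compounds titrated up to 46 uM final, 2 h at 37 C. GR nuclear translocation read as complemented b-gal luminescence after 1 h RT detection.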

[7] = biological target: Mitogen-activated protein kinase 10 (Mus musculus) (UniProt Q61831); experiment: JNK3 AlphaScreen Assay (AID 530); conditions: JNK3 lysate, c-Jun phosphorylation; series mostly up to 11.4 µM;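 further: kinase came from lysate of stimulated human HepG2 cells; signal reports phosphorylation of biotinylated GST-cJun 1-79 at Ser73 with 10 µM ATP; on the % scale 0 is the no-effect control and ±100 the full control effect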
Method in brief: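 qHTS format: compounds tested as titrations against IL-1beta/TNF-alpha-activated HepG2 lysate JNK3 with biotin-GST-cJun substrate and 10 uM ATP at room temperature. Loss of anti-phospho-cJun AlphaScreen signal indicates inhibition.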

[8] = biological target: 3',5'-cyclic-AMP phosphodiesterase 4B (Homo sapiens) (UniProt Q07343); experiment: qHTS Assay for Inhibitors of PDE-IV (AID 607; active means well fitted activation curve with a large enough effect in the main read-out, with a control signal flat, not every such curve was filed as active; further: % of control where 0% means no effect); conditions: HEK293 ACTOne CNG channel cells, membrane potential fluorescence; series mostly up to 22.9 µM
Method in brief: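 HEK293 ACTOne cells with CNG channel (1000/well), endogenous PDE4; membrane potential dye, compounds up to 22.9 uM final. Fluorescence Ex 535/Em 590; RO 20-1724 (100 uM final) as reference.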

[9] = biological target: ATP-dependent 6-phosphofructokinase (Trypanosoma brucei brucei) (UniProt O15648); experiment: qHTS Assay to Find Inhibitors of T. brucei phosphofructokinase: hit validation (AID 492961; active means well fitted curve in the direction sought with a large enough effect; an effect the other way counts as inactive or inconclusive); conditions: T. brucei PFK, ADP-Glo luminescence; series mostly up to 51.4 µM
Method in brief: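 Inhibition of parasite PFK is measured as reduced ADP formation, quantified via luciferase after ATP depletion. Assay used 0.1 mM ATP, 0.5 mM F6P, 1.25 nM enzyme, 45 min incubation.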

[10] = qHTS profiling for inhibitors of Plasmodium falciparum proliferation (AID 504749; active means well fitted curve in the direction sought with a large enough effect; an effect the other way counts as inactive or inconclusive;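 further: 0% = DMSO vehicle and full inhibition = artemisinin control; nearly all actives have a fitted effect of over 60% in size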); conditions: P. falciparum in erythrocytes, SYBR Green DNA, 72 h, at 28.7 µM (top of the series)
Method in brief: (§1)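 Readout was DNA-dye fluorescence from lysed cultures, ex 485/em 535 nm. Parasitized red cells had grown 72 h with compound; data scaled between 0.29 uM artemisinin and DMSO wells and corrected using vehicle-only plates.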

AS120 = experiment: as above; conditions: P. falciparum in erythrocytes, SYBR Green DNA, 72 h; series mostly up to 28.7 µM
Method in brief: as §1

ATS189 = experiment: as above; conditions: P. falciparum in erythrocytes, SYBR Green DNA, 72 h; series mostly up to 28.7 µM
Method in brief: as §1

W2 = experiment: as above; conditions: P. falciparum in erythrocytes, SYBR Green DNA, 72 h; series mostly up to 28.7 µM
Method in brief: as §1

Lysosomal acid glucosylceramidase (Homo sapiens), sequence (P04062 whole entry, looked up): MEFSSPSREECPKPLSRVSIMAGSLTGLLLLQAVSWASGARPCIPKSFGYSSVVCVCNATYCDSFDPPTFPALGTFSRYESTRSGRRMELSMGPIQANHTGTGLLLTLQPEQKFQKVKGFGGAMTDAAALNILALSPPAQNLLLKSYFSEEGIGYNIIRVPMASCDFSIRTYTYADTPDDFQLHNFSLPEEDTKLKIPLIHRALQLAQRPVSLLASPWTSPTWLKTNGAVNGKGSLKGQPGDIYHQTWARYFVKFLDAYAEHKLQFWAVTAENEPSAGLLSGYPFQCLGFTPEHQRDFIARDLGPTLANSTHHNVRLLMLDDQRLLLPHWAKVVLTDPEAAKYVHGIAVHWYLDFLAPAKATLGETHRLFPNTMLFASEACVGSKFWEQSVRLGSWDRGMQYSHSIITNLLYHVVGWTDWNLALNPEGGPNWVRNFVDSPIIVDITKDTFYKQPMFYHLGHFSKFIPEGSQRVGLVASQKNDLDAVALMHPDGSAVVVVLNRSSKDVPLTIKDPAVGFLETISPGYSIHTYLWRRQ
Glucocorticoid receptor (Homo sapiens), sequence (P04150 whole entry, looked up, the tested form may be a part): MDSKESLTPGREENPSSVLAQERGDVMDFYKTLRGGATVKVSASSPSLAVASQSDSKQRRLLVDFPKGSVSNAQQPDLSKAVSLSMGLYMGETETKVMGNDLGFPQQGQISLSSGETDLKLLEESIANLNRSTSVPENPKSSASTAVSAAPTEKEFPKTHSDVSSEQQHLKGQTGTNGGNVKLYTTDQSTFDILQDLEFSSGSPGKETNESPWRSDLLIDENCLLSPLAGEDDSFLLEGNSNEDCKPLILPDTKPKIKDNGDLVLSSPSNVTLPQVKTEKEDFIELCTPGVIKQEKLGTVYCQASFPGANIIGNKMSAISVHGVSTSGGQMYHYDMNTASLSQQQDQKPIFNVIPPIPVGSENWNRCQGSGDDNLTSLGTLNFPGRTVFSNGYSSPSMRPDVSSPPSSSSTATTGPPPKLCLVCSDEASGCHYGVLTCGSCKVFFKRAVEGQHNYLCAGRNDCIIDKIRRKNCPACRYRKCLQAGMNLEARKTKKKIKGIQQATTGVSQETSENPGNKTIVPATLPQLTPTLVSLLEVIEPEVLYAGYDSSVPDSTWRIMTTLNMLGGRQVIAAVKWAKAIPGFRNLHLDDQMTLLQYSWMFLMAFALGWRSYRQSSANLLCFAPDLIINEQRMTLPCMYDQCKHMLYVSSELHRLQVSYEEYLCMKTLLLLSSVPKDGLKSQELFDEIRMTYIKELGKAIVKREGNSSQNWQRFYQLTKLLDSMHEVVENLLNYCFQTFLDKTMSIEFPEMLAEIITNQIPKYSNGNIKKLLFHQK
3',5'-cyclic-AMP phosphodiesterase 4B (Homo sapiens), sequence (Q07343 whole entry, looked up): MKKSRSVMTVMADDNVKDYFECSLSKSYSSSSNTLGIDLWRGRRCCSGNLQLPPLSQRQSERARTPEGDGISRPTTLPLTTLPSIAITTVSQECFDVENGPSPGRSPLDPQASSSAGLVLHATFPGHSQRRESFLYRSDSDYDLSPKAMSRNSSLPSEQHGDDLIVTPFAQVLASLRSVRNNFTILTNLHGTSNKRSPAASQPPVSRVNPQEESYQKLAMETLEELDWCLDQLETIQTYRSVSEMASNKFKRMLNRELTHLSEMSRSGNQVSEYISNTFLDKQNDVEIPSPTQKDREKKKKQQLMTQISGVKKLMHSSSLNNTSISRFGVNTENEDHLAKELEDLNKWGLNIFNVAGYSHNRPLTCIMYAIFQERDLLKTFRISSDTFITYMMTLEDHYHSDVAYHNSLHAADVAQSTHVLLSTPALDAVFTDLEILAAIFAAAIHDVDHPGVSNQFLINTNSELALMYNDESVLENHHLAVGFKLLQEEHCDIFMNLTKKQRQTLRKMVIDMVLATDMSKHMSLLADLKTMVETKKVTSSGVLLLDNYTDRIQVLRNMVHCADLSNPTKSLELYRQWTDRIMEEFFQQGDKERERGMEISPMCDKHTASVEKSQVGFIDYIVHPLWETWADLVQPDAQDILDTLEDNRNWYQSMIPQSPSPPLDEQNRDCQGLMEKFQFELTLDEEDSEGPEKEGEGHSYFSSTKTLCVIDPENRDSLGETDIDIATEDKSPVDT
ATP-dependent 6-phosphofructokinase (Trypanosoma brucei brucei), sequence (O15648 whole entry, looked up): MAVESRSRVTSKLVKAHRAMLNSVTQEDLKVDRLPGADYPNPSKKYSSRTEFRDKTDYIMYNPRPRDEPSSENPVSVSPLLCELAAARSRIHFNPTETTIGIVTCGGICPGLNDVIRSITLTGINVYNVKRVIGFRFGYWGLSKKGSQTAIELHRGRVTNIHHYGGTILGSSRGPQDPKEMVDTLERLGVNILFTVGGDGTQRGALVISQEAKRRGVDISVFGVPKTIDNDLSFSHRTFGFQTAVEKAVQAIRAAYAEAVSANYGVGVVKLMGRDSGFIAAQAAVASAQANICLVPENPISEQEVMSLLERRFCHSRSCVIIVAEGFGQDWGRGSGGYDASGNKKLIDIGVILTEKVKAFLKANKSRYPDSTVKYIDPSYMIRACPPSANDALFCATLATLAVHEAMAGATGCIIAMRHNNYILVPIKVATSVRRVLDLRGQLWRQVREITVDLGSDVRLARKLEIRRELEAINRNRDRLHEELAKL

C/C(=N/NC(=O)c1ccncc1)c1ccccc1Cl
inactive: Potency [1] > 11.4 µM | activity change, negative = inhibition [2] 12.5% | activity change, negative = inhibition [3] 8.3% | activity, negative = inhibition [4] -2.05% | Potency [5] > 46 µM | Potency [6] > 9.22 µM | Potency [7] | Potency [8]

C=CCSc1nc2c(N)ncnc2n1[C@@H]1O[C@H](CO)[C@@H](O)[C@@H]1O
inactive: Potency [1] > 11.4 µM | activity change, negative = inhibition [2] 4.59% | activity change, negative = inhibition [3] 2.7% | activity, negative = inhibition [4] -1.09% | Potency [5] > 46 µM | Potency [6] > 9.22 µM | Potency [7] | Potency [8]

NC(N)=N[C@H](CC(=O)O)c1ccccc1
inactive: Potency [1] > 11.4 µM | activity change, negative = inhibition [2] 5.91% | activity change, negative = inhibition [3] 1.32% | activity, negative = inhibition [4] 3.35% | Potency [5] > 46 µM | Potency [6] > 9.22 µM | Potency [7] | Potency [8]

CC1(C)S[C@@H]2[C@H](NC(=O)Cc3ccccc3)C(=O)N2[C@@H]1C(=O)O
inactive: Potency [1] > 11.4 µM | activity change, negative = inhibition [2] 11.5% | activity change, negative = inhibition [3] 4.82% | activity, negative = inhibition [4] -4.4% | Potency [5] > 46 µM | Potency [6] > 9.22 µM | Potency [7] | Potency [8] | outcome [9] | activity, negative = inhibition ([10]; parasite line A) 2.23% | activity, negative = inhibition ([10]; parasite line B) 9.91% | Potency (AS120) | Potency (ATS189) | Potency (W2)

Cc1cc2ncn(CC(=O)O)c2cc1C
inactive: Potency [1] > 11.4 µM | activity change, negative = inhibition [2] -4.54% | activity change, negative = inhibition [3] 1.45% | activity, negative = inhibition [4] 8.76% | Potency [5] > 46 µM | Potency [6] > 9.22 µM | Potency [7] | Potency [8]

O=C(O)CCN1C(=S)CSC1=S
inactive: Potency [1] > 11.4 µM | activity change, negative = inhibition [2] -2.79% | activity change, negative = inhibition [3] 8.02% | activity, negative = inhibition [4] 10.1% | Potency [5] > 46 µM | Potency [6] > 9.22 µM | Potency [7] | Potency [8]

Nc1nc(SCc2ccccn2)c2ncn(C3CCCC3)c2n1
inactive: Potency [1] > 11.4 µM | activity change, negative = inhibition [2] -14.6% | activity change, negative = inhibition [3] 9.85% | activity, negative = inhibition [4] 4.58% | Potency [5] > 46 µM | Potency [6] > 9.22 µM | Potency [7]

Cc1nc2ccccc2nc1N1CCCC1
inactive: Potency [1] > 11.4 µM | activity change, negative = inhibition [2] 2.88% | activity change, negative = inhibition [3] 0.00129% | activity, negative = inhibition [4] 3.44% | Potency [5] > 46 µM | Potency [6] > 9.22 µM | Potency [7] | Potency [8]

NCC(=O)[C@@H](O)[C@H](O)[C@H](O)CO
inactive: Potency [1] > 11.4 µM | activity change, negative = inhibition [2] -1.89% | activity change, negative = inhibition [3] 8.35% | activity, negative = inhibition [4] 3.6% | Potency [5] > 46 µM | Potency [6] > 9.22 µM | Potency [7] | Potency [8]

COc1ccc(-c2nc3cnc(OC)nc3n(Cc3cccs3)c2=O)cc1
inactive: Potency [1] > 11.4 µM | activity change, negative = inhibition [2] 20.7% | activity change, negative = inhibition [3] 8.9% | activity, negative = inhibition [4] 14.3% | Potency [5] > 9.22 µM | Potency [6] > 46 µM | Potency [7]

[Cu].[NH-][C@H](CC(=O)O)C(=O)O.[NH-][C@H](CC(=O)O)C(=O)O
inactive: Potency [1] > 11.4 µM | activity change, negative = inhibition [2] 5.72% | activity change, negative = inhibition [3] 8.79% | activity, negative = inhibition [4] 13.3% | Potency [5] > 46 µM | Potency [6] > 9.22 µM | Potency [7] | Potency [8]

O=C(O)c1ccccc1-c1ccccc1C(=O)c1ccccc1
inactive: Potency [1] > 11.4 µM | activity change, negative = inhibition [2] 6.33% | activity change, negative = inhibition [3] 5.49% | activity, negative = inhibition [4] 2.8% | Potency [5] > 46 µM | Potency [6] > 9.22 µM | Potency [7] | Potency [8]

COc1c2c(c3c(c1CCC(=O)O)OC(C)(C)C=C3)OC(C)(C)C=C2
inactive: Potency [1] > 11.4 µM | activity change, negative = inhibition [2] -1.7% | activity change, negative = inhibition [3] 13.1% | activity, negative = inhibition [4] -3.06% | Potency [5] > 46 µM | Potency [6] > 9.22 µM | Potency [7] | Potency [8]

O=C1c2ccccc2-c2ccc(N=[N+]([O-])c3ccc4c(c3)C(=O)c3ccccc3-4)cc21
inactive: Potency [1] > 11.4 µM | activity change, negative = inhibition [2] 5.38% | activity change, negative = inhibition [3] 10.2% | activity, negative = inhibition [4] 7.21% | Potency [5] > 46 µM | Potency [6] > 9.22 µM | Potency [7] | Potency [8]

OC(Cc1ccccc1)(Cc1ccccc1)c1ccccc1
inactive: Potency [1] > 11.4 µM | activity change, negative = inhibition [2] -8.82% | activity change, negative = inhibition [3] -15.2% | activity, negative = inhibition [4] 11% | Potency [5] > 46 µM | Potency [6] > 9.22 µM | Potency [7] | Potency [8]

CCOc1ccc(N=NS(=O)(=O)O)cc1
inactive: Potency [1] > 11.4 µM | activity change, negative = inhibition [2] 8.26% | activity change, negative = inhibition [3] -0.735% | activity, negative = inhibition [4] 8.88% | Potency [5] > 46 µM | Potency [6] > 9.22 µM | Potency [7] | Potency [8]
